ERSE-FLuc reporter activation data for 36 molecules are collected here from the supplement of paper PMC4954754.

± gives the uncertainty stated by the source.

The assay deals with HEK293T-Rex ERSE-FLuc. In words: ERSE-FLuc reporter activation, triplicate confirmation, relative to 500 nM thapsigargin (% of thapsigargin); higher = stronger ATF6/ERSE reporter activation. As to conditions: 6.8 µM; 18 h; screen: confirmation. The procedure:
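HEK293T-Rex cells stably expressing the ERSE-firefly luciferase (BiP promoter, ATF6-preferring) or XBP1-splicing Renilla luciferase (IRE1/XBP1s) reporter, 1536-well plates, compound at 6.8 µM for 18 hr at 37 °C; luminescence read […] and expressed as % activation = 100*(compound - median DMSO)/(median 500 nM thapsigargin - median DMSO). Primary screen was single-pass; confirmation screen in triplicate (mean ± SD).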
As for `Cc1ccc(O)c(NC(=O)c2cc(C3CC3)on2)c1`, the ERSE-FLuc reporter activation worked out at 59.4 ± 7.7.
To `NC(=O)c1c(NC(=O)COc2ccccc2)sc2c1CCC2` belongs 27.1 ± 3.2; to `O=C(CCc1ccccc1)Nc1ccc(Cl)cn1`, 27.8 ± 4.6; to `CN(C)c1ccc(-c2nc3ccc(N)cc3[nH]2)cc1`, 32.7 ± 4.4.
In the case of `COc1cc2ccccc2cc1C(=O)N/N=C/c1cccs1`, the ERSE-FLuc reporter activation was determined as 25.7 ± 4.6.
Next, `Cc1ccc(C(=O)Nc2ccccc2N)cc1`: 56.8 ± 4.5; `Cn1c(-c2cccc(Cl)c2)cnc1NC(=O)c1ccccc1`: 25.6 ± 3.7; `OCCNc1nc(Nc2ccc(Br)cc2)nc2ccccc12`: 54.2 ± 16.
To `COc1ccccc1/C=N/Nc1nc(-c2ccccc2)cc(=O)[nH]1` belongs 25.2 ± 1.8.
Consider `CCc1nc2sc(C(=O)c3ccccc3)c(N)c2cc1C`, for which the ERSE-FLuc reporter activation was found to be 26.2 ± 2.5.
Next, `O=C(N/N=C\c1ccccc1[N+](=O)[O-])c1[nH]nc2c1CCc1ccccc1-2`: 31.4 ± 3; `O=C(N/N=C/c1ccc2c(c1)OCO2)c1cccc(F)c1`: 27.1 ± 2.4.
To `O=C(Nc1ccc(Cl)cn1)c1ccc(Cl)cc1Cl` belongs 27.1 ± 2.4; to `Oc1ccc(-c2csc3nc(-c4ccccc4)nn23)c(O)c1`, 33.9 ± 2.6.
Next, `CCN(CC)c1ccc(NC(=O)c2cccc(OC)c2)cc1`: 26.1 ± 1.1; `O=C(N/N=C/c1cccc(O)c1O)c1ccccc1I`: 25.6 ± 5.4.
As to `COC(=O)c1ccc2c(COC(C)=O)c(OC(C)=O)ccc2c1COC(C)=O`, the ERSE-FLuc reporter activation was determined as 113 ± 10.
`CS(=O)(=O)c1ncc(Cl)c(C(=O)C(C#N)c2nc3ccccc3s2)n1` (stereo unspecified) returned an ERSE-FLuc reporter activation of 42.3 ± 12.
The molecule `COc1ccc(C(=O)Nc2nnc(-c3cccs3)s2)cc1` returned an ERSE-FLuc reporter activation of 26.3 ± 5.
To `COc1ccc(NC(=O)/C(Cl)=C\c2ccccc2)cc1` belongs 28.6 ± 2.2.
Next, `CN(C)/C=N/C1=C(C#N)C(c2ccc3c(c2)OCO3)c2ccc3ccccc3c2O1` (stereo unspecified): 26.1 ± 9.6; `COc1ccc(-c2nn(-c3ccccc3)cc2/C=C/C(=O)O)cc1[N+](=O)[O-]`: 31.7 ± 4.4; `Cc1ccc(O)c(NC(=O)c2cc(-c3ccc(F)cc3)on2)c1`: 31.9 ± 8.4.
To `Cc1ccc(NC(=O)/C=C/c2ccco2)nc1` belongs 27.9 ± 7.1; to `COc1cccc(-c2nc3ccc(N)cc3[nH]2)c1`, 32.8 ± 4.8; to `Fc1ccc(-c2nnc3ccc(N4CCN(c5ccccn5)CC4)nn23)cc1`, 34.3 ± 3.5.
`CCOc1cc(/C=C2/NC(=O)N(Cc3ccc(F)cc3)C2=O)ccc1O` gave an ERSE-FLuc reporter activation of 32.8 ± 5.4.
Next, `COc1cccc(-c2cc(C(=O)Nc3cc(C)ccc3O)on2)c1`: 34.2 ± 8.4; `CCCNC(=O)c1ccc2nc(-c3ccc4[nH]ccc4c3)sc2c1`: 33.4 ± 9.7; `Cc1ccc(O)c(NC(=S)NC(=O)/C=C/c2ccco2)c1`: 27 ± 5.2.
To `Cc1cc(C)c(OCC(=O)N/N=C/c2ccc(O)c(O)c2)c(Br)c1` belongs 28.7 ± 6.2; to `Nc1ccc2nc(/C=C/c3ccco3)[nH]c2c1`, 40.9 ± 9.5; to `CC(=O)N1CCc2c([nH]c3ccccc23)C12CCN(CCCOc1ccccc1)CC2`, 44.2 ± 8.7.
Next, `Cc1cc(C)nc(Nc2nc(-c3ccc(O)c(O)c3)cs2)n1`: 47.4 ± 6.5.
Consider `Cc1ccc2nc(/C(C#N)=C/c3ccc(O)cc3)[nH]c2c1`, for which the ERSE-FLuc reporter activation amounted to 30.3 ± 3.
To `O=C(c1ccccc1)c1c(O)ccc2c(C(=O)c3ccccc3)c(O)ccc12` belongs 39.3 ± 7.9.
